# Source: PubChem BioAssay (National Center for Advancing Translational Sciences (NCATS))
# NPSR antagonist: antagonists of human neuropeptide S receptor cAMP signaling; Q6W5P4; CHO-NPSR cells, cAMP TR-FRET, antagonist mode; Potency, µM (highest dose often 38.3 µM), without a hit: at the top dose activity change, negative = inhibition, actives largely listed as inhibitors; AID 1461; 220,000 compounds, 1% hits; further: nearly all actives have a fitted effect of over 50% in size
# Target sequence (Q6W5P4 whole entry, looked up): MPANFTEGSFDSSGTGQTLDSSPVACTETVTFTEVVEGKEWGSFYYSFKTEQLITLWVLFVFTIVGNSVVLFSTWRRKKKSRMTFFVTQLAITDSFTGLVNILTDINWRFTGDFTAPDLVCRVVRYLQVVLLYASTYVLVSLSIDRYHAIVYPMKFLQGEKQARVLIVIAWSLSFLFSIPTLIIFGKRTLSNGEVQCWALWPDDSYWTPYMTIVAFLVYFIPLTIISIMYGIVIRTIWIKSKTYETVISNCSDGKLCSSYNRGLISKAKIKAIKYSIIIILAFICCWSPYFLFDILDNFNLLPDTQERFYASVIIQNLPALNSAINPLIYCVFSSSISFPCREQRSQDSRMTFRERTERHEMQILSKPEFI
# ERK EGF inh: EGF-driven ERK pathway inhibition; AID 1454; HEK293-V1b, EGF-stimulated phospho-ERK AlphaScreen; Potency, µM (titrated, usually from 11.5 µM), for the others: top-dose activity change, negative = inhibition, actives largely listed as inhibitors; 130,000 compounds, 0.41% hits;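 further: plate controls were stimulated vehicle wells for no effect and unstimulated vehicle basal for full effect; nearly all actives have a fitted effect of over 55% in size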
#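 After overnight plating in 1% FBS, HEK293-V1b cells received test compound for half an hour, then a 5 min pulse of EGF (25 nM); ERK phosphorylation in lysates was read by bead-based AlphaScreen.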
# IMPase Li cell: membrane-permeable IMPase blocker, potentiated with lithium; CHO-M1 cells, IP1 TR-FRET (IP-One), carbachol + lithium; Potency, µM (top dose mostly 59.4 µM), inactives show at the top dose activity, negative = IMPase inhibition, usual class: inhibitors; 210,000 compounds, 0.35% hits; AID 1457;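 further: IP1 builds up when IMPase is blocked and the TR-FRET signal falls; plate controls were basal vehicle for no effect and high inhibitor control for full effect; nearly all actives have a fitted effect of over 50% in size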
#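 Readout is a homogeneous TR-FRET IP1 immunoassay (Ex 320, Em 665 and 620), where raised cytosolic IP1 lowers signal. Cells were CHO-M1 treated 30 min at 37C with test compounds plus a little lithium; AC50 values came from Hill-equation fitting.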
# An asterisk follows results filed as active; ? = inconclusive; nt = no result given; [ ] = remark or other dose. This excerpt belongs to a sample that is enriched for hits. The call rests on the fitted dose curve; in most records, active means well fitted curve in the direction sought with a large enough effect; inconclusive means small, poorly fitted or top-dose-only effect, or another doubt; inactive means no such curve, though single readings can be large; an effect the other way counts as inactive or inconclusive. Unless noted, on the % scale 0 is the no-effect control and ±100 the full control effect; potency means the concentration at half of the fitted maximal effect.
SMILES,NPSR antagonist,ERK EGF inh,IMPase Li cell
CCC(/C=C1\Sc2ccc(OC)cc2N1CC)=C\c1sc2ccc(OC)cc2[n+]1CCCS(=O)(=O)[O-],-34.3%,?,28.5%
Cc1ccc(C)n1-c1ccc(N2CCOCC2)c([N+](=O)[O-])c1,-32.7%,-4.5%[57.5 µM],nt
C/C(CCC(=O)OC[C@H]1O[C@H](C#Cc2ccccc2)C=C[C@@H]1Oc1ccc(C)cc1)=N\O[C@@H](C)CN1CCCCc2nc(C)c(C)cc21,-46.5%,12.1%,26.6%
O=C(O)/C=C\C(=O)Nc1ncn[nH]1,nt,nt,-3.4%
Cc1ccc(-n2c(-c3nn(C)cc3Cl)n[nH]c2=S)cc1,0.4%,11.1%,-7.6%
O=Cc1sc(N2CCOCC2)nc1-c1ccccc1,-31.3%,0.6%,14.1µM*
COc1ccc(C(=O)Nc2c(-c3cccs3)c(=O)c3ccccc3n2C)cc1,-6.4%[7.67 µM],5.62µM*,nt
COc1ccc(-c2[nH]c(-c3ccc4c(c3)OCO4)nc2-c2ccccc2)cc1,?,nt,1.4%[38.3 µM]
c1ccc(-c2ccc(N3CCCC4(CCNCC4)C3)cc2)cc1,nt,?,13.9%
O=[N+]([O-])c1ccccc1/C=N/N1CCN(c2ccc(Cl)cc2)CC1,-13.3%[46.1 µM],nt,37.8%[38.3 µM]
CC(C)(C)c1nnc2sc(SCC(=O)c3ccccc3)nn2c1=O,-20.4%[46.1 µM],nt,16.9%[38.3 µM]
COCCn1c(=O)c(-c2ccc(Cl)cc2)nc2cnc(Oc3ccccc3)nc21,nt,2.4%,1.9%
CC(=O)N1CC(=O)N=C1SCC(=O)Nc1nc(-c2ccccc2)c(-c2ccccc2)s1,10µM*,1.6%,-6.6%
O=C(CCN1CCOCC1)Nc1ccc(F)cc1F,nt,nt,-3.2%
CCOC(=O)c1c(-c2cccc([N+](=O)[O-])c2)csc1NC(=O)C1CC1,-27.9%[46.1 µM],nt,11.0%[38.3 µM]
CCN(CC)c1ccc(/C=N/N2CCN(Cc3ccc(Cl)cc3)CC2)c(O)c1,35.3%,14.1µM*,nt
CN1CCN(c2ncc3nc(-c4ccc(Cl)cc4)c(=O)n(CCC#N)c3n2)CC1,nt,-2.7%,7.9%
Cn1cc(Cl)c(-c2n[nH]c(=S)n2-c2ccccc2)n1,-29.5%,0.5%,11.2µM*
COc1ccc(-c2cn3c(C)c(C(=O)Nc4ccncc4)sc3n2)cc1,?,nt,5.62µM*
O=C(Nc1nnc(-c2ccccc2SCc2ccccc2)s1)Nc1ccccc1F,-20.4%[46.1 µM],nt,-2.4%[38.3 µM]
CCCCCCCCCCCCC/C=C/[C@@H](O)[C@H](CO)N(C)C,nt,-1.3%,-14.6%
COc1ccc(CCNC(=O)COc2ccc(-c3ccccc3)cc2)cc1OC,-21.1%[46.1 µM],16.6%,10µM*
COc1cc(/C=C2\C(=O)ON=C2c2ccccc2)cc(Cl)c1O,7.94µM*,-3.6%,13.2%
O=C(OCC(=O)N1CCN(C(=O)c2ccco2)CC1)c1cc(-c2ccc(Cl)c(Cl)c2Cl)nc2ccccc12,10µM*,nt,10.7%[38.3 µM]
O=C(CCCN1C(=O)/C(=C/c2cccs2)SC1=S)Nc1ccccn1,51.8%,3.2%,21.6%
SMILES,NPSR antagonist,ERK EGF inh,IMPase Li cell
COc1ccc(C[N+](C)(C)N)cc1OC,nt,nt,1.2%
COc1ccc(/C=N/NC(=O)c2cccnc2)cc1COc1ccc(NC(C)=O)cc1,8.4%,1.2%[57.5 µM],nt
CC(C)(C)c1nnc2sc(SC/C(O)=C(\C#N)c3nc4ccccc4[nH]3)nn2c1=O,?,nt,12.6µM*
BrC(Br)C(Br)Br,nt,nt,8.7%
C[C@H]1CC2[C@@H]3CCC4=CC(=O)C=C[C@]4(C)[C@@]3(F)[C@@H](O)C[C@]2(C)[C@@]1(O)C(=O)CO (stereo partly drawn),?,2.8%,-1.9%
COc1ccc(CN2C(=O)/C(=C/c3ccc(-c4ccc(Cl)c(C(=O)O)c4)o3)SC2=S)cc1,6.31µM*,-0.8%,12.6%
N#CC(C#N)=C1C=CC=CN1/C(=C\c1ccco1)C(=O)c1ccccc1,?,14.1µM*,35.5%
CCC(=O)Nc1cc2nn(-c3ccc(OC)cc3)nc2cc1C,-17.0%[46.1 µM],nt,11.2µM*
COCCn1c(=O)c(-c2ccc(F)cc2)nc2cnc(OCc3ccccc3)nc21,nt,-1.9%,-0.4%
CC1CCN(C2=C(NS(=O)(=O)c3ccc(Cl)cc3)C(=O)c3ccccc3C2=O)CC1,-34.3%,15.8µM*,17.3%
O=C1NC(=S)S/C1=C/c1ccc(N2CCOCC2)o1,12.6µM*,22.3%,-9.7%
c1ccc(-c2ccc(N3CC4(CCNCC4)C3)cc2)cc1,nt,20µM*,10.0%
Cc1ccc(C(=O)Nc2cccc(C(F)(F)F)c2)cc1NC(=O)c1csc(-c2ccncc2)n1,-31.9%,-1.8%[57.5 µM],nt
FC(F)(F)c1nc(=S)c2ccccc2[nH]1,?,-5.6%,3.16µM*
Oc1ccc2cc(SSc3ccc4cc(O)ccc4c3)ccc2c1,nt,nt,3.0%
FC(F)(F)c1nnc2c(Sc3ccccc3)nc3ccccc3n12,-6.9%[46.1 µM],nt,-23.9%
CN(C)S(=O)(=O)NCCNC(=O)c1cc(OCC(F)(F)F)ccc1OCC(F)(F)F,-13.6%,0.6%,?
c1ccc(-c2csc3ncnc(NCC4COc5ccccc5O4)c23)cc1 (stereo not drawn),-29.8%,14.1µM*,16.2%
c1ccc(-c2cn(-c3ccccc3)c3[n+]2CCS3)cc1,10.5%,-1.8%,29.0%
COc1c(-c2coc3cc4c(cc3c2=O)CC(OC(C)=O)C(C)(C)O4)ccc2c1C=CC(C)(C)O2 (stereo not drawn),nt,46.9%,27.5%
Cc1cccc(NC(=O)c2cc([N+](=O)[O-])ccc2N2CCCCC2)n1,10µM*,?,12.5%
CCOC(=O)N1CCc2c(sc(NC(=O)CN3CCN(C)CC3)c2C(=O)Nc2ccccc2)C1,-8.9%,28.9%,-12.7%
O=c1c(-c2ccc(Cl)cc2)nc2cnc(N3CCOCC3)nc2n1-c1ccccc1,nt,nt,-9.3%
O=C(Nc1ccc(Cl)cc1)/C(=C/c1cccc(O)c1)c1nc2ccccc2s1,10µM*,2.0%,17.5%
CNC(=O)[C@H]1O[C@@H](n2cnc3c(N)ncnc32)[C@H](O)[C@@H]1O,nt,nt,-3.3%
SMILES,NPSR antagonist,ERK EGF inh,IMPase Li cell
CCN1/C(=C2\C(=O)N(C)C(=S)N2C)C=Cc2ccccc21,-47.4%,?,36.0%
Cc1ccccc1N1C(=O)c2sc3nc4c(c(=O)n3c2C1=O)CCC4,?,nt,-2.0%[38.3 µM]
CC(=O)c1c(C)nc2ccc(Br)cc2c1-c1ccccc1,-24.9%,5.2%,9.6%
CC(C)S(=O)(=O)c1cnc(N2CCOCC2)nc1N,-18.3%[7.67 µM],2.6%[57.5 µM],nt
CN(C)c1ccc(-c2nc3ccccn3c2/N=C/c2ccc(Br)cc2)cc1,10µM*,?,30.1%
Cn1c(/C(C#N)=C(\O)COc2ccc3ccccc3c2)nc2ccccc21,?,nt,7.08µM*
CCCCc1nc2c(c3c1C[C@H](C)OC3)CN(C(=O)N[C@H](C(=O)OC)C(C)C)CC2,nt,nt,-10.0%
CC(=O)c1c(C)nc2ccc(Br)cc2c1C(=O)O,-11.3%[46.1 µM],nt,1µM*
O=c1c(-c2ccc(Cl)cc2)nc2cnc(N3CCNCC3)nc2n1-c1ccccc1,nt,nt,7.8%
COc1ccc2[nH]c3c(N4CC(C)OC(C)C4)ncnc3c2c1 (stereo not drawn),-11.7%[46.1 µM],nt,-7.4%[38.3 µM]
O=C(O)C(O)C(O)C(O)C(O)C(=O)O (stereo not drawn),nt,-28.0%,5.6%
CC1=C(C(N)=O)N2C(=O)[C@@H](NC(=O)Cc3ccccc3)C2SC1 (stereo partly drawn),nt,-13.4%,14.1%
Cc1sc2ncnc(NCc3ccccc3)c2c1C,-10.4%[46.1 µM],nt,?
COc1ccc(-c2coc3ccc(OC4OC(COC(C)=O)C(OC(C)=O)C(OC(C)=O)C4OC(C)=O)cc3c2=O)cc1 (stereo not drawn),nt,-4.7%,7.0%
